Only some compounds are listed: those with a hit (about 12% of all), similar ones and a draw of the others.
HP1b chromo inh – blocks HP1-beta chromodomain binding to methylated histone tails; AlphaScreen HP1-beta / biotin-H3K9me3 peptide binding; 390,000 tested, 0.56% active; P83916; Potency, µM (titrated, usually from 114 µM), for inactives: at the highest dose activity change, negative = inhibition, actives largely listed as inhibitors; also: nearly all actives have a fitted effect of over 70% in size
Target sequence (P83916 whole entry, looked up): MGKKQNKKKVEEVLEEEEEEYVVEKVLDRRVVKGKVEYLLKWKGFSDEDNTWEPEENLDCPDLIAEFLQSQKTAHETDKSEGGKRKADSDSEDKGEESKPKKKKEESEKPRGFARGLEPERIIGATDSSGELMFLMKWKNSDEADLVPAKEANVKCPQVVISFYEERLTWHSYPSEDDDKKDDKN
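Compound inhibition of the preformed complex between 50 nM HP1-beta and 50 nM biotinylated H3K9me3 peptide was read by AlphaScreen. Buffer was PBS pH 7.4 with 0.01% Tween-20. Incubations ran 30 min at room temperature, with 10 ug/mL donor/acceptor beads.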
BAZ2B inh – blocks human BAZ2B. Potency, µM (titrated, usually from 114 µM), for inactives: at the top dose activity change, negative = inhibition, most hits filed as inhibitors. 360,000 tested, 4.4% active. Q9UIF8. AlphaScreen BAZ2B-H3K14Ac peptide displacement; also: % is scaled to controls: 0 for no effect and ±100 for the full control effect; nearly all actives have a fitted effect of over 60% in size
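AlphaScreen displacement of biotin-H3(5-23)K14Ac peptide (50 nM final) from BAZ2B (50 nM final) in PBS pH 7.4, 0.01% Tween-20; complex preformed 30 min RT, then compounds (top 110 uM) 30 min RT, beads 20 min dark.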
JMJD2A Tudor inh – inhibitors of human JMJD2A Tudor domain | O75164 | AlphaScreen JMJD2A-Tudor / H3K4me3 peptide binding | Potency, µM (highest dose often 114 µM), for the others: top-dose activity change, negative = inhibition, actives largely listed as inhibitors | 390,000 tested, 4.4% active; also: % is scaled to controls: 0 for no effect and ±100 for the full control effect; nearly all actives have a fitted effect of over 50% in size
Sfp PPTase inh – inhibitors of Bacillus subtilis Sfp phosphopantetheinyl transferase; Biochemical Sfp PPTase activity, qHTS; Potency, µM, inactives show largest response in the series, negative = inhibition, usual class: inhibitors; AID 1490; 310,000 tested, 3.5% active; Q9F4F7;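 also: the enzyme is Sfp with the accession as filed and its product quenches rhodamine fluorescence; 0% = enzyme reaction without inhibitor and -100% = no enzyme wells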
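Fluorescence-quenching assay: 15 nM Sfp-PPTase preincubated 15 min at room temperature with compound, then 5 uM rhodamine-CoA and 12.5 uM BHQ-2-labelled YbbR peptide added. Fluorescence (ex 525/em 598 nm) read at start and after 30 min; difference gives rate.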
G9a inh – G9a (human) methyltransferase inhibition; G9a H3K9 monomethylation, AlphaScreen, 2 h; Potency, µM (series often up to 102 µM), for the others: at the top dose activity, negative = inhibition, most hits filed as inhibitors; Q96KQ7; 350,000 tested, 8.8% active; also: % is scaled to controls: 0 for no effect and ±100 for the full control effect; nearly all actives have a fitted effect of over 75% in size
Target sequence (Q96KQ7 913-1193 limits assumed): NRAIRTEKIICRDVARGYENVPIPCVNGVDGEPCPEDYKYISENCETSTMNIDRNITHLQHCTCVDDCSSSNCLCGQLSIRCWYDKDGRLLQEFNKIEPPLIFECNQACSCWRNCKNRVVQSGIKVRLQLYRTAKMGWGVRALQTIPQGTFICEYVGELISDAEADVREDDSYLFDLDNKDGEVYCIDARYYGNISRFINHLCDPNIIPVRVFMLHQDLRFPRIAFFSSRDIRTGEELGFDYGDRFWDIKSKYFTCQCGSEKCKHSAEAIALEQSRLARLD
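G9a (20 nM) preincubated 15 min RT with compounds, then 500 nM biotinylated H3K9 peptide and 20 uM SAM added; 2 h RT reaction. Monomethyl-H3K9 product detected by AlphaScreen with anti-H3K9me1 antibody, streptavidin donor and anti-rabbit IgG acceptor beads.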
Starred values were filed as active, the others as inactive; [ ] = remark or other dose. Calls follow the shape of the dose curve; as a rule, active = well fitted curve in the direction sought with a large enough effect; inconclusive = small, poorly fitted or top-dose-only effect, or another doubt; inactive = no such curve, though single readings can be large; an effect the other way counts as inactive or inconclusive. Potency is read from the fitted curve at half-maximal effect.

For O=C1NC(=S)SC1=Cc1ccc(F)cc1 the results were HP1b chromo inh -3% and JMJD2A Tudor inh -31%.
Screening CN1CCN(C(=O)CSc2nc(-c3cccs3)ccc2C#N)CC1 returned HP1b chromo inh 17%, BAZ2B inh 1%, JMJD2A Tudor inh inconclusive, Sfp PPTase inh inconclusive and G9a inh 40µM*.
Screening CCn1c(-c2ccc3[nH]c(C)c(C)c3c2)n[nH]c1=S returned HP1b chromo inh -26%, BAZ2B inh inconclusive, JMJD2A Tudor inh 22µM*, Sfp PPTase inh -27% and G9a inh 2.8µM*.
O=C(/C=C/c1ccc(F)cc1)NCCc1ccc2c(c1)OCCO2 was read as HP1b chromo inh 36%, BAZ2B inh 5%, JMJD2A Tudor inh -3%, Sfp PPTase inh 1% and G9a inh 89µM*.
Screening CCCCCCCCCCCC1=C(O)C(=O)C=C(O)C1=O returned HP1b chromo inh inconclusive, JMJD2A Tudor inh 28µM* and Sfp PPTase inh -9%.
For COc1ccc(C(c2nnnn2Cc2ccc(F)cc2)N2CCN(c3ccc(OC)cc3)CC2)cc1 (stereo not given) the results were HP1b chromo inh inconclusive, BAZ2B inh inconclusive, JMJD2A Tudor inh inconclusive, Sfp PPTase inh inconclusive and G9a inh 32µM*.
`COc1ccc(NC(=S)NC(=O)c2csnn2)cc1` gave HP1b chromo inh 25%, BAZ2B inh -27%, JMJD2A Tudor inh -9%, Sfp PPTase inh -25% and G9a inh 32µM*.
CC(NS(=O)(=O)c1ccc(Br)cc1)C(=O)NCc1ccco1 (stereo not given) was read as HP1b chromo inh 5%, BAZ2B inh -33%, JMJD2A Tudor inh -6%, Sfp PPTase inh -4% and G9a inh inconclusive.
CCOC(=O)c1c(C)[nH]c(C)c1S(=O)(=O)N1CCCC(C(=O)Nc2ccc(OC)c(OC)c2)C1 (stereo not given) was read as HP1b chromo inh 15%, BAZ2B inh 1%, JMJD2A Tudor inh -18% and G9a inh -21%[59 µM].
For Nc1nc(CSCc2ccccc2)nc(N2CCOCC2)n1 the results were HP1b chromo inh 19%, BAZ2B inh inconclusive, JMJD2A Tudor inh inconclusive, Sfp PPTase inh 28µM* and G9a inh -20%[59 µM].
For O=C(NCC1CCN(Cc2ccccc2Cl)CC1)Nc1ccccc1F the results were HP1b chromo inh 22%, BAZ2B inh 7%, JMJD2A Tudor inh -1%, Sfp PPTase inh 5% and G9a inh 39%.
`NC(=O)CSc1n[nH]c(-c2ccco2)n1` gave HP1b chromo inh 36%, BAZ2B inh -18%, JMJD2A Tudor inh -1%, Sfp PPTase inh 8% and G9a inh -3%.
For CCOC(=O)c1c(Nc2nc(C)c(C(=O)NC)s2)sc(C)c1C the results were HP1b chromo inh 12%, BAZ2B inh 0%, JMJD2A Tudor inh -22%, Sfp PPTase inh 40µM* and G9a inh inconclusive.
For COc1cccc(CN2CCC(N(CCc3ccccc3)Cc3ccccc3)CC2)c1OC the results were HP1b chromo inh inconclusive, BAZ2B inh 50µM*, JMJD2A Tudor inh 0.89µM*, Sfp PPTase inh 40µM* and G9a inh 8.9µM*.
O=C1CSC(c2ccco2)N1 (stereo not given) was read as HP1b chromo inh 27%, BAZ2B inh 1%, JMJD2A Tudor inh -4%, Sfp PPTase inh -3% and G9a inh 79µM*.
`OC(COCc1cccs1)CN1CCN(c2cccc(Cl)c2)CC1` (stereo not given) gave HP1b chromo inh inconclusive, BAZ2B inh 50µM*, JMJD2A Tudor inh 2.8µM*, Sfp PPTase inh inconclusive and G9a inh 10µM*.
CCOC(=O)c1ccc(NC(=O)Cn2cc(C(=O)c3cccs3)c3ccccc32)cc1 was read as HP1b chromo inh 8%, BAZ2B inh -22%, JMJD2A Tudor inh -24% and G9a inh inconclusive.
`COCCSc1nnc(NC(=O)c2ccc(NC(C)=O)cc2)s1` gave HP1b chromo inh 44%, BAZ2B inh -14%, JMJD2A Tudor inh -10%, Sfp PPTase inh -2% and G9a inh 15%.
`COc1cc(OC)c(NS(=O)(=O)c2cccc(C(=O)OCC(=O)NCC3CCCO3)c2)cc1Cl` (stereo not given) gave HP1b chromo inh 37%, JMJD2A Tudor inh -4%, Sfp PPTase inh 6% and G9a inh 4%.
Screening O=C1NC(=O)/C(=C\c2ccccc2Oc2ccc(F)c(F)c2)S1 returned HP1b chromo inh -1%, BAZ2B inh -28%, JMJD2A Tudor inh -21%, Sfp PPTase inh 15% and G9a inh -3%[59 µM].
COc1cc(C2C(C(=O)c3ccco3)=C(O)C(=O)N2CCc2ccccc2)ccc1O (stereo not given) was read as HP1b chromo inh 16%, BAZ2B inh inconclusive, JMJD2A Tudor inh inconclusive, Sfp PPTase inh 5% and G9a inh 40µM*.
`COc1ccc(Cl)cc1NC(=O)N1CCN(c2ccccc2OC)CC1` gave HP1b chromo inh 14%, BAZ2B inh -15%, JMJD2A Tudor inh -14%, Sfp PPTase inh 22% and G9a inh -6%.
`CCOc1ccc(-n2ccnc(SCC(=O)NC3CCCC3)c2=O)cc1` gave HP1b chromo inh 35%, BAZ2B inh -16%, JMJD2A Tudor inh -14% and G9a inh -13%.
Screening O=C(NCCOc1ccccc1F)c1cccc(S(=O)(=O)N2CCN(c3ccccc3)CC2)c1 returned HP1b chromo inh 13%, BAZ2B inh -15%, JMJD2A Tudor inh -26% and G9a inh 40µM*.
For COC(=O)C(Cc1c[nH]c2ccccc12)NC(=O)c1ccccc1Br (stereo not given) the results were HP1b chromo inh 17%, BAZ2B inh -2%, JMJD2A Tudor inh -14% and Sfp PPTase inh 7%.
Screening Cc1c(C(=O)NCc2ccccc2)oc2ccc(S(=O)(=O)N3CCC(C)CC3)cc12 returned HP1b chromo inh 41%, BAZ2B inh -2%, JMJD2A Tudor inh -1% and G9a inh 7%[59 µM].
CCOc1ccc(NC(=S)NNC(=O)c2cc(Br)ccc2Cl)cc1 was read as HP1b chromo inh -16%, BAZ2B inh -19%, JMJD2A Tudor inh -29%, Sfp PPTase inh -11% and G9a inh 45µM*.
`COC(=O)C1=C(CSc2nc3ccccc3o2)NC(=O)NC1c1cc(C)ccc1C` (stereo not given) gave HP1b chromo inh -17%, BAZ2B inh inconclusive, JMJD2A Tudor inh inconclusive, Sfp PPTase inh -9% and G9a inh 8%[12.7 µM].
For COc1ccc2nc3oc(C(=O)N4CCN(c5cccc(Cl)c5)CC4)cc3cc2c1 the results were HP1b chromo inh 16%, BAZ2B inh -17%, JMJD2A Tudor inh 5%, Sfp PPTase inh 11µM* and G9a inh inconclusive.
Oc1c(C(c2ccc(F)cc2)N2CCCC2)sc2nc(-c3ccco3)nn12 (stereo not given) was read as HP1b chromo inh -2%, BAZ2B inh -23%, JMJD2A Tudor inh -27% and G9a inh 13µM*.

From PubChem
